Test results reported in PubChem BioAssay AID588343 (Broad Institute, 2011).
Hit rate of the full screen: of about 1,200 compounds, about 650 (54%) were called active. Inconclusive results (about 5%) are left out. So high a share suggests a set chosen from earlier hits. A selection follows. Measured potencies and affinities stand elsewhere. Unmarked numbers belong to inactive results.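 The calls were made as follows: active = signal-lowering curve whose fitted half-maximal concentration is at or below ten times the top valid dose tested; inconclusive = flat curve with 30 to 70% inhibition, or poor fit; inactive = signal increase, flat within 30%, or potency beyond limit.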

assay: EBV LMP1 TES2 canonical NF-kB signalling blockers – cell-based, HEK293, luciferase, cherry-pick, dose response (AID 588343); conditions: HEK293 LMP1 TES2 NF-kB luciferase reporter, 16 h; series mostly up to 35 µM; activity change, negative = inhibition: at the top concentration;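 also: 0% = median of neutral control wells and -100% = MG132 positive control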

Structure (SMILES) | activity change, negative = inhibition
COC(CNC(=O)c1ccc(N2CCC3(CC2)OCCO3)c([N+](=O)[O-])c1)OC | -6.61%
CC(=O)Nc1ccc(NC(=O)C(c2ccccc2)c2ccccc2)cc1 | 1.86%
CCOC(=O)[C@H]1[C@H]2COc3ccc(OC)cc3[C@@H]2N2C(=O)CN(C)C(=O)[C@@]12C | -6.5%
COc1ccc(C2=NN(C(=O)CSC3=NN4CCCC(=O)N=C4S3)C(c3cccc(OC)c3OC)C2)cc1 (stereo unspecified) | 5.71%
CCOC(=O)Nc1ccc2c(c1)N(C(=O)CN(C)C)c1ccccc1CC2 | -14.1%
Cn1c(=O)c2c(ncn2CC(=O)Nc2cc(S(=O)(=O)N3CCCCC3)ccc2O)n(C)c1=O | 12%
CCCN1C(=O)C2(SC(NC(C)=O)=NN2C(C)=O)c2cc(C)cc(C)c21 (stereo unspecified) | -12.8%
CCC(C)[C@H](NC(=O)NCc1cccnc1)C(=O)OC (stereo partly specified) | 9.79%
C=CCN1CCc2cc(O)c(O)cc2C(c2ccccc2)C1 (stereo unspecified) | -0.248%
Cc1ccc(C)c(S(=O)(=O)N2CCN(C(=O)c3ccc(C)s3)CC2)c1 | -14.8%
COc1ccccc1-c1ccccc1C1=CC(=O)CC(C)(C)C1=O | 20.8%
CCOC(=O)N1CCN(C(=O)C2CCC(=O)N(Cc3ccccc3OC)C2)CC1 (stereo unspecified) | 7.61%
COc1ccc(C(=O)NCCN2CCOCC2)cc1[N+](=O)[O-] | 6.07%
CNC(=O)c1[nH]cnc1C(=O)N[C@@H](CCCCNC(=O)OC(C)(C)C)C(=O)OC(C)(C)C | 34%
Cc1cccc(C)c1Nc1nc2ccccc2o1 | 2.89%
OCc1cc(C(O)CNCCCCCCOCCCCc2ccccc2)ccc1O (stereo unspecified) | 6.71%
COc1ccccc1NC(=O)c1c(Nc2ccccc2C)sc(C(=O)Nc2cccc(Cl)c2)c1N | 3.23%
O=C(OCc1nc2ccccc2s1)[C@@H]1CCCN1S(=O)(=O)c1ccccc1F | 8.66%
C[C@@H](OC(=O)c1[nH]cnc1C(=O)N1CCc2ccccc2C1)c1ccccc1 | 5.49%
O=C(Nc1ccc(Cl)cc1)c1ccco1 | 2.2%
CSCCC(NC(=O)c1ccco1)C(=O)OCC(=O)Nc1ncc(Cl)c(C)c1Cl (stereo unspecified) | 5.14%
C[C@H]1C[C@H]2[C@@H]3CCC4=CC(=O)C=C[C@]4(C)[C@@]3(F)[C@@H](O)C[C@]2(C)[C@@]1(O)C(=O)CO | -27.3%

Structure (SMILES) | activity change, negative = inhibition
CCn1c(CCNC(=O)c2ccc(OC)cc2)nnc1SCc1ccc(Cl)cc1Cl | -10.7%
CCC(Oc1ccccc1)C(=O)NC1CCSC1=O (stereo unspecified) | 0.894%
CC1=C(C)C(OCCCl)N(c2cc(O)c(Cl)cc2F)C1=O (stereo unspecified) | -1.48%
O=C(C[n+]1ccccc1)N/N=C/c1ccc(O)cc1 | 12.7%
CC(C)Cc1ccc([C@H](C)C(=O)O)cc1 | 10.3%
Cc1ccc(CNC(=O)C2CCN(S(=O)(=O)c3c(C)noc3/C=C/c3ccco3)CC2)cc1 | 23.8%
C[C@@H]1CN([C@@H](C)CO)C(=O)c2cc(NC(=O)Nc3ccccc3)ccc2O[C@H]1CN(C)C(=O)Nc1cccc2ccccc12 | -8.5%
O=C(NN1C(=O)C2C3C=CC(C4CC34)C2C1=O)c1cccc(Cl)c1 (stereo unspecified) | 2.66%
Nc1ccc(CCNc2ncnc3c2ncn3[C@@H]2O[C@H](CO)[C@@H](O)[C@H]2O)cc1 | -19.4%
NC(=O)c1ncn([C@@H]2O[C@H](CO)[C@@H](O)[C@H]2O)n1 | 44.1%
Nc1ccn(C2CCCO2)c(=O)n1 (stereo unspecified) | -9.64%
CCOc1ccccc1/C=C/c1onc(C)c1S(=O)(=O)N1CCC(C(=O)N(CC)CC)CC1 | -2.53%
COc1nc(Nc2nc3ccccc3c(=O)[nH]2)nc2ccc(C)cc12 | 63.8%
CCCC(=O)NCCCc1nc2ccccc2n1C | -6.19%
COc1c(S(=O)(=O)N2CCN(c3ccc(F)cc3)CC2)ccc(Cl)c1Cl | 0.418%
O=C(CCCOc1ccccc1)N1CCN(c2ccccc2)CC1 | -13.6%
Cc1ccc(NC(=S)Nc2cccc(S(=O)(=O)Nc3c(C)n(C)n(-c4ccccc4)c3=O)c2)cc1 | -6.17%
Cc1cccc(NC(=O)Nc2c(C)n(C)n(-c3ccccc3)c2=O)c1C | 2.9%
C/C(=N\NS(=O)(=O)c1ccc([N+](=O)[O-])cc1)c1cccs1 | 28.1%
O=C(CCNc1cccc(F)c1)c1cc2ccccc2o1 | -15.8%
Cc1ccccc1CC(=O)NCc1cccnc1 | 2.8%
COc1ccc(-c2ccc3c(c2)S(=O)(=O)c2cccc(C(=O)NCc4cc(C)oc4C(F)(F)F)c2C3=O)cc1OC | 64.1%

Structure (SMILES) | activity change, negative = inhibition
Cc1ccc(N2CCCCn3c2nc2c3c(=O)n(CC(=O)O)c(=O)n2C)cc1 | 1.98%
Cc1ccnc(N/C=C(/NC(=O)c2ccccc2)C(=O)N/N=C\c2ccc(F)cc2)n1 | -17.7%
O=C(Nc1nnc(N2CCCCCC2)s1)c1cc(-c2ccc(Br)cc2)on1 | -2.98%
COc1ccc(-c2cc(C(F)(F)F)n3nc(C(=O)N4CCOCC4)nc3n2)cc1 | -11.3%
COCCCNC(=O)CN1C(=O)COc2ccc(S(=O)(=O)N3CCOCC3)cc21 | 7.21%
CCCSc1nc2cc(S(=O)(=O)N3CCOCC3)ccc2n1CC | 13.1%
CN(C)CCN(Cc1ccc(Cl)cc1)c1ccccn1 | 17.7%
COc1ccc(CC(C)NCC(O)c2ccc(O)c(NC=O)c2)cc1 (stereo unspecified) | 22.3%
CCOC(=O)C1=C(C)NC(C)=C(C(=O)OCC)C1c1cn(-c2ccccc2)nc1-c1ccco1 | 26.1%
O=C(CSc1nnc(-c2cccc(S(=O)(=O)N3CCOCC3)c2)n1C1CCCCCC1)NCc1ccccc1 | 14.6%
O=C(Nc1cc(S(=O)(=O)N2CCOCC2)ccc1Cl)c1ccncc1 | -7.69%
N=c1c(-c2nc3ccccc3[nH]2)cc(C(=O)c2cccs2)nn1-c1ccccc1 | 42.9%
CCCC(=O)NCCCc1nc2ccccc2[nH]1 | -10.5%
Cc1cc(NC(=O)c2ccc(C)s2)n(-c2nc3ccccc3[nH]2)n1 | 1.12%
O=c1cc(Cl)nc2ccccn12 | -6.86%
COc1ccc2[nH]c3c(=O)n(CCCCC(=O)N4CCC(C(N)=O)CC4)c(=S)[nH]c3c2c1 | 4.91%
O=C(Cc1ccc(Cl)cc1)NCC(=O)N1CCCCC1 | -5.16%
Cc1ccccc1N(C(=O)c1snc(C(N)=O)c1N)C(C(=O)NC1CCCCC1)c1ccc(O)cc1 (stereo unspecified) | 47.4%
S=C1SCN(Cc2ccccc2)CN1Cc1ccco1 | -12.8%
CCOc1cc(/C=C2/C(=N)N3N=C(CC)SC3=NC2=O)ccc1OC(=O)c1ccco1 | -2.03%
COc1ccc(CCC(=O)Nc2ccc(C)c([N+](=O)[O-])c2)cc1 | 3.84%
CC(=O)Oc1ccc(C(=O)Nc2cccnc2)cc1 | 11%
